# Assay results: article PMC7862700, “An all-to-all approach to the identification of sequence-specific readers for epigenetic DNA modifications on cytosine”
# What was measured:
# Test in all cases: DAPPL (digital affinity profiling via proximity ligation, sequencing); 10 mM Tris-HCl pH 7.5, 50 mM NaCl, 1 mM DTT, 4% glycerol, room temperature, 30 min; GST-TFs on glutathione beads, 16-mer random dsDNA library, 0.1% formaldehyde crosslink after washing; high values mean tight binding
# FEV = biological target: T1, FEV (Homo sapiens, UniProt Q99581 1-238); details: protein: recombinant; tags: N-terminal GST; dsDNA, one strand shown
# T1 sequence: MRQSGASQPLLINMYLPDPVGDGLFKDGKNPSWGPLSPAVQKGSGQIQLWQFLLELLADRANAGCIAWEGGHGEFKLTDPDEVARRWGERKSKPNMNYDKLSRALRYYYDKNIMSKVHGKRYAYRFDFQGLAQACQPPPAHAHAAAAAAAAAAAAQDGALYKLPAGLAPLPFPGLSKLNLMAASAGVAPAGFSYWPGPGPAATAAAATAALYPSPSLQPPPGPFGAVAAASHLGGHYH
# How it was run: (§1)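 After expression in yeast as GST fusions, human transcription factors were bound to glutathione beads, DNA-barcoded and mixed with a tag-only sample. The pools were incubated with 200 nmole of a 16-mer random double-stranded DNA library in Tris/NaCl/DTT/glycerol buffer (30 min, room temperature), washed and crosslinked with 0.1% formaldehyde. Proximity ligation with BsaI/T4 ligase ran for 1 h at 37 °C, before PCR amplification and sequencing on an Illumina NextSeq500. Binding signal is a hexamer's read frequency for a factor divided by its frequency for the tag-only sample.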
# ETV5 = ETV5 (Homo sapiens, UniProt P41161 1-510); details: protein: recombinant; tags: N-terminal GST; dsDNA, one strand shown
# ETV5, sequence (P41161 whole entry): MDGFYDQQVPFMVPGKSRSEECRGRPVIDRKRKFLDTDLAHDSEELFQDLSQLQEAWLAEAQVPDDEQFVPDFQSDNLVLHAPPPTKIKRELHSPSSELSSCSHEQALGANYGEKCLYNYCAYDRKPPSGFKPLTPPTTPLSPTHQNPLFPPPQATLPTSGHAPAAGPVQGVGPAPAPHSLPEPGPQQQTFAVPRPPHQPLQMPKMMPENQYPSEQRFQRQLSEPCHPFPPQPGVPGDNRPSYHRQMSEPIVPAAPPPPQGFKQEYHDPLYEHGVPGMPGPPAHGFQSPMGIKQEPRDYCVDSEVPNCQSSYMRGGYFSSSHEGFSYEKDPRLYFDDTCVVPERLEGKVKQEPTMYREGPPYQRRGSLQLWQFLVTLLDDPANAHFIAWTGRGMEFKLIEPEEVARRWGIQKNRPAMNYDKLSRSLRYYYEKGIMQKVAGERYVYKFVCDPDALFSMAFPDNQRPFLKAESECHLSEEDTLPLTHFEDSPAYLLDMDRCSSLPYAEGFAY
# How it was run: as §1
# HSF1 = HSF1 (Homo sapiens, UniProt Q00613 1-529); details: protein: recombinant; tags: N-terminal GST; chain copies: 3; dsDNA, one strand shown
# HSF1, sequence (Q00613 whole entry): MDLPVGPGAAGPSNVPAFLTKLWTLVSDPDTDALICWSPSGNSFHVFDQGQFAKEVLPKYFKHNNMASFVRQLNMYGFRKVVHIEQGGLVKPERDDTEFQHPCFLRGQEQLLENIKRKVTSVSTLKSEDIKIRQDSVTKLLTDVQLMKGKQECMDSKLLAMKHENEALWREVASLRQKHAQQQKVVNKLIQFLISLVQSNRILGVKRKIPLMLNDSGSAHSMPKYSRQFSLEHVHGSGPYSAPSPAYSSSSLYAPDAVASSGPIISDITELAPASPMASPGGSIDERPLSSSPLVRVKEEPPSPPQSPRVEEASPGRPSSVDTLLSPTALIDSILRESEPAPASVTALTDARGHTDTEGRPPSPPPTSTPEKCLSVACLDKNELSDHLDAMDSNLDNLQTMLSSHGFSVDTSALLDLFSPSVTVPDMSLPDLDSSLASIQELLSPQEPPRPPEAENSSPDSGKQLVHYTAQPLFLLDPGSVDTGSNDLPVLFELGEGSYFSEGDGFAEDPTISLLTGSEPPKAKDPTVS
# How it was run: as §1
# SPIC = biological target: T2, SPIC (Homo sapiens, UniProt Q8N5J4 1-248); details: protein: recombinant; tags: N-terminal GST; dsDNA, one strand shown
# T2 sequence: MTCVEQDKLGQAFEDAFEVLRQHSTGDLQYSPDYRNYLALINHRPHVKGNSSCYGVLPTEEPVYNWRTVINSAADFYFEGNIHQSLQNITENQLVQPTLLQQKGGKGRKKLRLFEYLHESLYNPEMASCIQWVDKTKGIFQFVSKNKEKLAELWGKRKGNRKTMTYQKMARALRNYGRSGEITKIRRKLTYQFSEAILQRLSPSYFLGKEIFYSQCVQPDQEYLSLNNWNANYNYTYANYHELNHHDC
# How it was run: as §1
# ELF4 = ELF4 (Homo sapiens, UniProt Q99607 1-663); details: protein: recombinant; tags: N-terminal GST; dsDNA, one strand shown
# ELF4, sequence (Q99607 whole entry): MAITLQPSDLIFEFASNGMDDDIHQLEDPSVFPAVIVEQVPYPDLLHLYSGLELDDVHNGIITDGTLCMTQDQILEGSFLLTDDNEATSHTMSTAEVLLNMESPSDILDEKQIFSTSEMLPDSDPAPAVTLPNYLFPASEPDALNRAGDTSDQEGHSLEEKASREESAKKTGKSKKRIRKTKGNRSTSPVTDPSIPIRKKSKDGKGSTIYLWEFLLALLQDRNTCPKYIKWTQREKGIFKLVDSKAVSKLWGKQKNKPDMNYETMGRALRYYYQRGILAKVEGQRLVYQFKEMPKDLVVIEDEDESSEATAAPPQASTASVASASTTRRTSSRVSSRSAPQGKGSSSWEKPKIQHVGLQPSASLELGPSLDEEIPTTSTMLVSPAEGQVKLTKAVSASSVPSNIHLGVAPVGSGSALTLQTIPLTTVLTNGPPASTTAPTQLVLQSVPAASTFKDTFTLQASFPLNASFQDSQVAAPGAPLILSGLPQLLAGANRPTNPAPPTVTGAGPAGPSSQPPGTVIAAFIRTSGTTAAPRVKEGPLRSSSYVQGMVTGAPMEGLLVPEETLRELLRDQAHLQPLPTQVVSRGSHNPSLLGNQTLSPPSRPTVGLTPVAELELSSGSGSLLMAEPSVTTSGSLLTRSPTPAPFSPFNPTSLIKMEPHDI
# How it was run: as §1
# ELK4 = biological target: T3, ELK4 (Homo sapiens, UniProt P28324-2 1-405); details: protein: recombinant; tags: N-terminal GST; dsDNA, one strand shown
# T3 sequence: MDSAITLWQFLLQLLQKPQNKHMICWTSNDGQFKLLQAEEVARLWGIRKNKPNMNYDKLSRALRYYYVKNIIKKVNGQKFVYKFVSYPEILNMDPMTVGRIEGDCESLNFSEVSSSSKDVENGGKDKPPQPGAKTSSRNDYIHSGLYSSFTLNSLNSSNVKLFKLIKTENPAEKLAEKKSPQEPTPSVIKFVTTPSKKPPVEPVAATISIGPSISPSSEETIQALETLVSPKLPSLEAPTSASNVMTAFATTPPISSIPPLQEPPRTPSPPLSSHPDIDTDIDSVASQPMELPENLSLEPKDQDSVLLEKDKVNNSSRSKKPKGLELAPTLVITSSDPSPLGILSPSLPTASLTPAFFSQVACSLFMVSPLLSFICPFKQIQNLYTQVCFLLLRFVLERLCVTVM
# How it was run: as §1
# ETV2 = biological target: T4, ETV2 (Homo sapiens, UniProt O00321 1-342); details: protein: recombinant; tags: N-terminal GST; dsDNA, one strand shown
# T4 sequence: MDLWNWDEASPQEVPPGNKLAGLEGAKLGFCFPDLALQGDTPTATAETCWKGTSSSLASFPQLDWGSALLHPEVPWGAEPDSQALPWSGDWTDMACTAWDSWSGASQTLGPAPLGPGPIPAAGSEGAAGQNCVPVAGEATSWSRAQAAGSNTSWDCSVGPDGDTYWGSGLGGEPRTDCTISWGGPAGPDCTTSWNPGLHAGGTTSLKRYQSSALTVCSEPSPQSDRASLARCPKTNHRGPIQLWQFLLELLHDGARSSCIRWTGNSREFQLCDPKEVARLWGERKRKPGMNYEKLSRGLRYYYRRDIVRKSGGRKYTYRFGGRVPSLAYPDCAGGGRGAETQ
# How it was run: as §1
# ELF3 = biological target: T5, ELF3 (Homo sapiens, UniProt P78545 1-371); details: protein: recombinant; tags: N-terminal GST; dsDNA, one strand shown
# T5 sequence: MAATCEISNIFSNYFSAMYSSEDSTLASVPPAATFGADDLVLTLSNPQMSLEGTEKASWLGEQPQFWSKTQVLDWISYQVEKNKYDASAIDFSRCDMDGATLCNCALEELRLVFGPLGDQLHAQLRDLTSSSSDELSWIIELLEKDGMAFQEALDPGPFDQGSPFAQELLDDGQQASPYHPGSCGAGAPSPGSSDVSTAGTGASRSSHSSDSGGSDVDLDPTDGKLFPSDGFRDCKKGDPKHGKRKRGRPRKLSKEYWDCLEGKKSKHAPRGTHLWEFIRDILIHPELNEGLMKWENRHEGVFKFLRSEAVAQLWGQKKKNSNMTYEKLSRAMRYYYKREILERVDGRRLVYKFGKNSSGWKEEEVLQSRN
# How it was run: as §1
# CRX = CRX (Homo sapiens, UniProt O43186 1-299); details: protein: recombinant; tags: N-terminal GST; dsDNA, one strand shown
# CRX, sequence (O43186 whole entry): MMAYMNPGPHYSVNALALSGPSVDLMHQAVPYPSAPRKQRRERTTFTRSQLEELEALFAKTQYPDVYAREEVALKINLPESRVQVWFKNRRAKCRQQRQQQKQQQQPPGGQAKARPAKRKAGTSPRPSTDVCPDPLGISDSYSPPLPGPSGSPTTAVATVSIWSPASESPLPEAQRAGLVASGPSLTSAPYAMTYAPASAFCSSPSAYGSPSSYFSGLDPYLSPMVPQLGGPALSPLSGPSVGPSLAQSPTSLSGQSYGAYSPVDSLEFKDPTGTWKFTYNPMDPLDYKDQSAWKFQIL
# How it was run: as §1
# ETV1 = ETV1 (Homo sapiens, UniProt P50549 1-477); details: protein: recombinant; tags: N-terminal GST; dsDNA, one strand shown
# ETV1, sequence (P50549 whole entry): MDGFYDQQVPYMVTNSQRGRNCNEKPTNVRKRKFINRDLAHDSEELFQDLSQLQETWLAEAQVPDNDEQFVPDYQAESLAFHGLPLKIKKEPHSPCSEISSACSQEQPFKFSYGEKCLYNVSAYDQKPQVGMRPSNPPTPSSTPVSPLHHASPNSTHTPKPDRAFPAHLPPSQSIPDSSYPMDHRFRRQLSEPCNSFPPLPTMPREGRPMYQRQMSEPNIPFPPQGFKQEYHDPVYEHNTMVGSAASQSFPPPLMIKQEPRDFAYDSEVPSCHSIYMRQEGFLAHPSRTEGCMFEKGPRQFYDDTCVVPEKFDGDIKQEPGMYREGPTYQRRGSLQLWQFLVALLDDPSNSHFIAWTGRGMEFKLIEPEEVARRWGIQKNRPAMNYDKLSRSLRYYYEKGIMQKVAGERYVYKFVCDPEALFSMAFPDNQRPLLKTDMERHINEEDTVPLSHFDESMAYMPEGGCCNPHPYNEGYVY
# How it was run: as §1
# ERF = biological target: T6, ERF (Homo sapiens, UniProt P50548 1-548); details: protein: recombinant; tags: N-terminal GST; dsDNA, one strand shown
# T6 sequence: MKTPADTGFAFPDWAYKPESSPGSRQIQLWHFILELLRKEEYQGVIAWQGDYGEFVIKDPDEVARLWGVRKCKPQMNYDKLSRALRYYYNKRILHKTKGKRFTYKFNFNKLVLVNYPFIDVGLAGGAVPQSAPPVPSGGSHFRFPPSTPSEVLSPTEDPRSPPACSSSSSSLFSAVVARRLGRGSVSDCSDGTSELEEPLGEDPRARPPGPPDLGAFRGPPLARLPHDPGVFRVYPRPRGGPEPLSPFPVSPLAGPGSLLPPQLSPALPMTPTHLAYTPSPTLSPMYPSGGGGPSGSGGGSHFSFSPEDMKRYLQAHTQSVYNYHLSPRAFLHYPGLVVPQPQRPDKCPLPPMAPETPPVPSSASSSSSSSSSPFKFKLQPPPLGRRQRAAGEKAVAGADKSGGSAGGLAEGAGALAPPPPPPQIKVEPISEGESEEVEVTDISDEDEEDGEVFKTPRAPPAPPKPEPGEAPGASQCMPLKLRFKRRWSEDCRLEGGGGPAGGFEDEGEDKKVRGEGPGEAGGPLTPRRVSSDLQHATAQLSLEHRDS
# How it was run: as §1
# ETV3L = biological target: T7, ETV3L (Homo sapiens, UniProt Q6ZN32 1-361); details: protein: recombinant; tags: N-terminal GST; dsDNA, one strand shown
# T7 sequence: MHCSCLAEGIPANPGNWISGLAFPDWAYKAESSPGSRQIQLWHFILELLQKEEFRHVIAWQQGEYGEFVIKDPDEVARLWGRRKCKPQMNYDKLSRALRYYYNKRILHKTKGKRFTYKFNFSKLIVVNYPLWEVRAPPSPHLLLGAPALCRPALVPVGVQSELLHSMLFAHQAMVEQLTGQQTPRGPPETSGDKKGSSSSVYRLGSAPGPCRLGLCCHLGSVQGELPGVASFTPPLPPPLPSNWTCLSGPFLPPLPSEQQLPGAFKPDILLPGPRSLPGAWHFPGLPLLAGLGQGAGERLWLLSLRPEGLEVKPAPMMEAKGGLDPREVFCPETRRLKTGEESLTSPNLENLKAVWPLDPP
# How it was run: as §1
# ETS2 = biological target: T8, ETS2 (Homo sapiens, UniProt P15036 1-469); details: protein: recombinant; tags: N-terminal GST; dsDNA, one strand shown
# T8 sequence: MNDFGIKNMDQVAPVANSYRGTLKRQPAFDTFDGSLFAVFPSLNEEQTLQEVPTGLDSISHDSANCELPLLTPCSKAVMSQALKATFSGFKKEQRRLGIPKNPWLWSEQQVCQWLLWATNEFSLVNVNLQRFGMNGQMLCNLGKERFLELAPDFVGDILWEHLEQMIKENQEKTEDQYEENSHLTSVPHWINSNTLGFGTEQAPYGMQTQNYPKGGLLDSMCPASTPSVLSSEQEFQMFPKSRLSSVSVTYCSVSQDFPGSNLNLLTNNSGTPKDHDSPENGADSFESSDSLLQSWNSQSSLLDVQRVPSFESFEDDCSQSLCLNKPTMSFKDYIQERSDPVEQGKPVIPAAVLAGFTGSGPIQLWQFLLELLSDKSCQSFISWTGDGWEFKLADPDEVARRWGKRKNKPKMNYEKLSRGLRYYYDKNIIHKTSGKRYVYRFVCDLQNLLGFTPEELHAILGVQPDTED
# How it was run: as §1
# SPDEF = biological target: T9, SPDEF (Homo sapiens, UniProt O95238 1-335); details: protein: recombinant; tags: N-terminal GST; dsDNA, one strand shown
# T9 sequence: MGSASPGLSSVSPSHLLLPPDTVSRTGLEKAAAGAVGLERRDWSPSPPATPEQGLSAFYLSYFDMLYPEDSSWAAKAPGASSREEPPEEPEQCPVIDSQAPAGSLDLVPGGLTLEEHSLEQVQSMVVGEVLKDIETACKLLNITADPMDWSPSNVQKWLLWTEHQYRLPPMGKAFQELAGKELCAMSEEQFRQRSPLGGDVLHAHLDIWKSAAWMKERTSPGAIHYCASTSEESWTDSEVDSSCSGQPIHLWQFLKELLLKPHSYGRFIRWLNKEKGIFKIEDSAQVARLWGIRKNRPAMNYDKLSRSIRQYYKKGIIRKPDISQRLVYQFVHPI
# How it was run: as §1
# ETV7 = biological target: T10, ETV7 (Homo sapiens, UniProt Q9Y603 1-341); details: protein: recombinant; tags: N-terminal GST; dsDNA, one strand shown
# T10 sequence: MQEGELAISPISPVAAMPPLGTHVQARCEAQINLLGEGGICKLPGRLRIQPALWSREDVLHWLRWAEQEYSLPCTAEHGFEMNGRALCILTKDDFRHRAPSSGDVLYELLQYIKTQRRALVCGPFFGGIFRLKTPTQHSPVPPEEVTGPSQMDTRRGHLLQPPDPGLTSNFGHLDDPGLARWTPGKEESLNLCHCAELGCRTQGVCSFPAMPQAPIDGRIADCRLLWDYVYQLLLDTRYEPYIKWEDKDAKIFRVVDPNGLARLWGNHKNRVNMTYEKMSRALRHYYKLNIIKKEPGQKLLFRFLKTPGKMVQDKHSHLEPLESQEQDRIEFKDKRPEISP
# How it was run: as §1
# ELF5 = biological target: T11, ELF5 (Homo sapiens, UniProt Q9UKW6-2 1-255); details: protein: recombinant; tags: N-terminal GST; dsDNA, one strand shown
# T11 sequence: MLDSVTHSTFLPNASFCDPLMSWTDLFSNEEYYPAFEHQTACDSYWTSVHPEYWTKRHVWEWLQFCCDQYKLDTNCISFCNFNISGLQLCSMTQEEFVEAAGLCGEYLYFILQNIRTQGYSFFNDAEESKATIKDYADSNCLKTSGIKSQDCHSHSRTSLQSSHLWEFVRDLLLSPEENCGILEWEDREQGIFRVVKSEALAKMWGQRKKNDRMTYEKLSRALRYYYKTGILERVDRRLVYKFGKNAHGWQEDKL
# How it was run: as §1
# ETV3 = biological target: T12, ETV3 (Homo sapiens, UniProt P41162-2 1-143); details: protein: recombinant; tags: N-terminal GST; dsDNA, one strand shown
# T12 sequence: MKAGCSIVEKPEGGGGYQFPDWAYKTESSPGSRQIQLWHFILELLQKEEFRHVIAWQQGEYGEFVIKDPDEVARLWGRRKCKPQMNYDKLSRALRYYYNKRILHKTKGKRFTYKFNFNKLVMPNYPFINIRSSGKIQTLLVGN
# How it was run: as §1
# ETV6 = ETV6 (Homo sapiens, UniProt P41212 1-452); details: protein: recombinant; tags: N-terminal GST; dsDNA, one strand shown
# ETV6, sequence (P41212 whole entry): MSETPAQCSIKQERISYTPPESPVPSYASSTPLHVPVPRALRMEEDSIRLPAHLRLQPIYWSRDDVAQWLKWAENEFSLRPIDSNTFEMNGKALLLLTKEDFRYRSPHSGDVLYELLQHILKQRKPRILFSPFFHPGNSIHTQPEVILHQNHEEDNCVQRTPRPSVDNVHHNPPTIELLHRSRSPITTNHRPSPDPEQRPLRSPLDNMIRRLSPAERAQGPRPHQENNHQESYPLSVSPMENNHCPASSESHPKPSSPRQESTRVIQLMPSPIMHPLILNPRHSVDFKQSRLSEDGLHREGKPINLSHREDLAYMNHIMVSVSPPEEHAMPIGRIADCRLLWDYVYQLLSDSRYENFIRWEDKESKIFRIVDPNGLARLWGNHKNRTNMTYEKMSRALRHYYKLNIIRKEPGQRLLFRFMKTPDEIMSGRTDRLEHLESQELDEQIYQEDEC
# How it was run: as §1
sequence,measurement,setting,value
TTTCCG,binding signal,FEV,"5.31 fold enrichment (6-mer frequency, TF over GST control)"
same,binding signal,ETV5,"4.02 fold enrichment (6-mer frequency, TF over GST control)"
same,binding signal,HSF1,"1.48 fold enrichment (6-mer frequency, TF over GST control)"
same,binding signal,SPIC,"3.86 fold enrichment (6-mer frequency, TF over GST control)"
same,binding signal,ELF4,"3.35 fold enrichment (6-mer frequency, TF over GST control)"
same,binding signal,ELK4,"2.97 fold enrichment (6-mer frequency, TF over GST control)"
same,binding signal,ETV2,"3.65 fold enrichment (6-mer frequency, TF over GST control)"
same,binding signal,ELF3,"3.54 fold enrichment (6-mer frequency, TF over GST control)"
same,binding signal,CRX,"1.39 fold enrichment (6-mer frequency, TF over GST control)"
same,binding signal,ETV1,"3.76 fold enrichment (6-mer frequency, TF over GST control)"
same,binding signal,ERF,"3.3 fold enrichment (6-mer frequency, TF over GST control)"
same,binding signal,ETV3L,"3.52 fold enrichment (6-mer frequency, TF over GST control)"
same,binding signal,ETS2,"3.92 fold enrichment (6-mer frequency, TF over GST control)"
same,binding signal,SPDEF,"3.35 fold enrichment (6-mer frequency, TF over GST control)"
same,binding signal,ETV7,"3.55 fold enrichment (6-mer frequency, TF over GST control)"
same,binding signal,ELF5,"5.34 fold enrichment (6-mer frequency, TF over GST control)"
same,binding signal,ETV3,"4.06 fold enrichment (6-mer frequency, TF over GST control)"
same,binding signal,ETV6,"4.37 fold enrichment (6-mer frequency, TF over GST control)"
